One assay has as its system TAB165. Put plainly: qHTS profiling for inhibitors of Plasmodium falciparum proliferation (AID 504749). Further: potency means the concentration at half of the fitted maximal effect. The note with it: P. falciparum in erythrocytes, SYBR Green DNA, 72 h; series mostly up to 28.7 µM. Summed up: (§1)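 Parasite proliferation within erythrocytes, 72 h exposure. Endpoint: SYBR Green I fluorescence after overnight lysis at room temperature. Controls: 0.29 uM artemisinin, DMSO.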

A further assay concerns CRL-7250. Nature of the assay: Cytotoxic Profiling of Annotated Libraries Using Quantitative High-Throughput Screening (AID 1296008). Further: potency means the concentration at half of the fitted maximal effect. On max response: on the % scale 0 is the no-effect control and ±100 the full control effect. The following applies: Five cell lines viability, CellTiter-Glo ATP luminescence, 48-72 h; max response: hits give low values. Summed up:
(§2)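 Compounds were pin-transferred onto cells and incubated 48 or 72 hr at 37 degree Celsius, 95% humidity. CellTiter-Glo was added, plates sat 10 min at room temperature, then ATP-coupled luminescence was imaged as the viability read-out.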

Another assay has as its system HEK293. The assay is described as above. The note with it: Five cell lines viability, CellTiter-Glo ATP luminescence, 48-72 h; max response: hits give low values. An outline of the steps:
as §2

In assay [1] the test system is HaCat. Described as above. The note with it: Five cell lines viability, CellTiter-Glo ATP luminescence, 48-72 h; max response: hits give low values. An outline of the steps: as §2
Another assay has as its system KB-3-1. The assay is described as above. The following applies: Five cell lines viability, CellTiter-Glo ATP luminescence, 48-72 h; max response: hits give low values. An outline of the steps:
as §2

The next assay deals with NIH3T3. Described as above. The note with it: Five cell lines viability, CellTiter-Glo ATP luminescence, 48-72 h; max response: hits give low values. An outline of the steps: as §2
Assay [2] relates to HACAT. Put plainly: qHTS assay to identify novel small-molecules to repurpose for Merkel cell carcinoma treatment (AID 1296009). On activity change, negative = cytotoxicity: on the % scale 0 is the no-effect control and ±100 the full control effect. The note with it: MCC and control cell lines, CellTiter-Glo viability, 72 h; at 44.8 µM (top of the series) unless noted. Summed up: (§3)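 qHTS format: cells treated with library compounds in DMSO across 8 (NPC) or 11 (MIPE) concentrations. Readout after 72 hr at 37 degree celsius was CellTiter-Glo luminescence.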

The subject of the next assay is HEK293T. The description is as above. The following applies: MCC and control cell lines, CellTiter-Glo viability, 72 h; at 44.8 µM (top of the series) unless noted. An outline of the steps:
as §3

For the next assay, the system named is MCC-13. Described as above. The note with it: MCC and control cell lines, CellTiter-Glo viability, 72 h; series mostly up to 46 µM. An outline of the steps: as §3
A further assay has as its system W2. Put plainly: qHTS profiling for inhibitors of Plasmodium falciparum proliferation (AID 504749). Further: potency means the concentration at half of the fitted maximal effect. The following applies: P. falciparum in erythrocytes, SYBR Green DNA, 72 h; series mostly up to 28.7 µM. Summed up:
as §1

SMILES strings stand for the structures. Values joined by “and” are separate entries in the source; they are usually repeats but may differ in a detail not shown here. Equal values may be shown once. Records with an inconclusive call do not appear. A structure can be active in one record and inactive in another. A number with no mark means an inactive call. Active and inactive are the calls of the source. The call rests on the fitted dose curve; in most records, active means well fitted inhibition curve with a large enough effect; inconclusive means small, poorly fitted or top-dose-only effect; inactive means flat fitted curve, though single readings scatter.
Further: nearly all actives have a fitted effect of over 60% in size.

`CCOc1ccc2ccccc2c1C(=O)N[C@@H]1C(=O)N2[C@@H]1SC(C)(C)[C@@H]2C(=O)O`: the Potency result in the assay on TAB165 and in the assay on MCC-13 was “inactive” each time. In addition, the outcome in the assay on CRL-7250, with HEK293, in the assay with HaCat [1], with HACAT [2] and in the assay on HEK293T was inactive. In addition, the max response in the assay with HEK293 is 0.937%; in the assay with HaCat [1], 4.96%; with KB-3-1 it was -11.5% and -0.445%; in the assay with NIH3T3 it was -3.18% and 1.59%.
On to `CCN(CC)CCNC(=O)c1cc(Cl)c(N)cc1OC`, for which the Potency result in the assay with TAB165, in the assay on W2 and with MCC-13 was “inactive” each time. Further, the max response is 0.565% in the assay with CRL-7250; -1.38% in the assay on HEK293; 1.24% with HaCat [1]; 7.45% in the assay on KB-3-1; -2.52% in the assay on NIH3T3. The molecule was called inactive in the assay on HEK293, in the assay with HaCat [1], in the assay with KB-3-1, in the assay on NIH3T3, in the assay with HACAT [2] and with HEK293T.
For `CN1CCC[C@@H]1Cc1c[nH]c2ccc(CCS(=O)(=O)c3ccccc3)cc12`, the Potency in the assay with W2 is 4.78 µM (active). In addition, the call with CRL-7250, in the assay with HEK293, in the assay on HaCat [1], with NIH3T3, in the assay on HACAT [2] and in the assay on HEK293T was inactive. For the same molecule, the results for the max response in the assay with HEK293 and in the assay with NIH3T3 were -1.58% and -4.41%, respectively. Also, in the assay with MCC-13, the Potency result was “inactive”.
Take `CCN(CC)C(=O)Nc1ccc(OCC(O)CNC(C)(C)C)c(C(C)=O)c1` (centres undefined): the max response in the assay with CRL-7250 was -2.26% and 4.22%; with HEK293, -6.49%; in the assay on KB-3-1 it was 3.46% and 6.71%; in the assay with NIH3T3 it was -5.4% and -0.794%. Also, the molecule was called inactive in the assay on HEK293, with HaCat [1], in the assay with HACAT [2] and in the assay on HEK293T. In addition, the Potency result in the assay with MCC-13 was “inactive”.
`CCOC(=O)[C@H](CCc1ccccc1)N[C@@H](C)C(=O)N1C(=O)N(C)C[C@H]1C(=O)O`: the Potency result with TAB165, in the assay with W2 and in the assay on MCC-13 was “inactive” in each case. In addition, the max response in the assay on CRL-7250 is 1.6%; in the assay with HEK293, -1.24%; with HaCat [1], 0.859%; in the assay with KB-3-1 it was 5.5% and 4.49%; in the assay on NIH3T3 it was 4.99%. The molecule was classed as inactive in the assay with CRL-7250, in the assay on HEK293, in the assay with HaCat [1], with NIH3T3, in the assay with HACAT [2] and in the assay with HEK293T.
With `CC(C(O)c1ccc(O)cc1)N1CCC(Cc2ccccc2)CC1` (centres undefined), the Potency is 8.91 µM (active) in the assay on TAB165 and 4.26 µM (active) in the assay with W2. The max response was -1.07% in the assay with CRL-7250; -22.6% in the assay with HaCat [1]; -2.06% and 3.27% in the assay on NIH3T3. The call in the assay on CRL-7250 and in the assay on HaCat [1] was inactive. Further, the outcome in the assay on HACAT [2] is “inactive [at 17.4 µM]”. In the assay with MCC-13, the Potency result was “inactive”.
In the case of `c1ccc(CN(CC2=NCCN2)c2ccccc2)cc1`, the Potency with W2 is 7.57 µM (active). Besides, the max response was 3.95% and 1.52% in the assay with CRL-7250; 0.31% and -21.2% in the assay with HEK293; 4.83% in the assay on HaCat [1]; 2.96% with NIH3T3. The result in the assay on HaCat [1], in the assay with NIH3T3 and in the assay on HACAT [2] was inactive. For the same molecule, the Potency entry in the assay with MCC-13 was “inactive”.
Regarding `CCCCOc1cc(C(=O)OCCN(CC)CC)ccc1N`, the Potency entry with TAB165, with W2 and in the assay on MCC-13 was “inactive” throughout. Besides, the max response in the assay with CRL-7250 was -0.166%; in the assay on HEK293, -17.2% and -4.15%; in the assay on HaCat [1], 1.81%. The molecule was called inactive in the assay with CRL-7250, in the assay with HaCat [1], in the assay on NIH3T3 and in the assay with HACAT [2].
Regarding `COc1ccc(Cl)cc1C(=O)NCCc1ccc(S(=O)(=O)NC(=O)NC2CCCCC2)cc1`, the Potency entry with TAB165 and with MCC-13 was “inactive” each time. The max response with CRL-7250 is -1.35% and -10.9%; with HEK293, -12.8%; in the assay on HaCat [1] it was 2.84% and -12.6%; with KB-3-1, -9.53%; in the assay with NIH3T3, -5.68% and -4.29%. Also, the molecule was classed as inactive with HEK293, in the assay on KB-3-1 and with HEK293T.
With `C/C(=C(\CCOP(=O)(O)O)SC(=O)c1ccccc1)N(C=O)Cc1cnc(C)nc1N`, the max response with CRL-7250 was -3.12%; with KB-3-1, 9.44%. Moreover, the call in the assay on HEK293, in the assay on HaCat [1] and in the assay on NIH3T3 was inactive. Further, the outcome with HACAT [2] and in the assay on HEK293T was “inactive [at 4.96 µM]” in each case. Further, the activity change, negative = cytotoxicity in the assay with MCC-13 was -6.17% [at 4.84 µM].
Take `CCOc1nc2cccc(C(=O)O)c2n1Cc1ccc(-c2ccccc2-c2nn[nH]n2)cc1`: the max response in the assay with CRL-7250 was -0.772%; in the assay on HEK293, -7.13% and 4.6%; with HaCat [1], -22.9% and -2.42%; in the assay with KB-3-1, -0.374% and 6.58%; in the assay with NIH3T3, 4.21%. Further, the call in the assay with CRL-7250 and in the assay with NIH3T3 was inactive. Moreover, in the assay on MCC-13, the Potency entry was “inactive”.
For `Cn1c(=O)c2c(ncn2CC2OCCO2)n(C)c1=O`, the Potency result in the assay with TAB165, in the assay on W2 and with MCC-13 was “inactive” each time. Further, the max response with CRL-7250 was -4.54% and 1.94%; in the assay on HaCat [1] it was -3.76%; in the assay with KB-3-1, 6.93% and 8.78%; with NIH3T3 it was 0.911%. Moreover, the call with HEK293, in the assay with HaCat [1], with NIH3T3, in the assay on HACAT [2] and with HEK293T was inactive.
For the molecule `N[C@H](C(=O)O)c1ccc(O)cc1`, the max response in the assay on CRL-7250 is 3.21%; with KB-3-1, 2.74%; in the assay with NIH3T3, -1.62%. Besides, the molecule was classed as inactive in the assay with HEK293 and in the assay on HaCat [1]. The outcome with HACAT [2] and in the assay with HEK293T was “inactive [at 17.4 µM]” each time. For the same molecule, in the assay with MCC-13, the Potency entry is “inactive”.
With `COc1ccc2[nH]c(S(=O)Cc3ncc(C)c(OC)c3C)nc2n1` (centres undefined), the Potency is 7.94 µM (active) in the assay on TAB165 and 9.53 µM (active) in the assay on W2. In addition, the call in the assay on CRL-7250, in the assay on HEK293, in the assay on HaCat [1], in the assay on NIH3T3, with HACAT [2] and in the assay on HEK293T was inactive. Besides, the max response in the assay with HaCat [1] was -5.32%; in the assay on NIH3T3, 3.86%. Moreover, the Potency result in the assay with MCC-13 is “inactive”.
For the molecule `CC(C)(O)c1ccccc1CC[C@@H](SCC1(CC(=O)O)CC1)c1cccc(/C=C/c2ccc3ccc(Cl)cc3n2)c1`, the max response in the assay with CRL-7250 was -23.3%; with HEK293, 4.81%; in the assay with KB-3-1, -11.2% and 6.98%; in the assay with NIH3T3 it was -22.4%. Moreover, the outcome in the assay with HaCat [1], with NIH3T3 and with HACAT [2] was inactive. In addition, the Potency entry in the assay on MCC-13 was “inactive”.
Turning to `Cc1cc(N)c2ccccc2[n+]1CCCCCCCCCC[n+]1c(C)cc(N)c2ccccc21`, the Potency with TAB165 is 0.1 µM (active); with W2, 0.102 µM (active); in the assay on CRL-7250, 14.6 µM (active); in the assay on HEK293, 1.3 µM (active); in the assay with KB-3-1 it was 9.2 µM (active). Moreover, the max response with HaCat [1] was -1.45%; with KB-3-1, -23.8%; in the assay with NIH3T3, -20.7%.

The record behind these values is PubChem BioAssay (NCATS).
